PubChem BioAssay AID1159580 (chemical genetic matrix, 2015)
Several values for one entry are separate records, joined by “and”; a condition that tells them apart may be missing. Equal entries are not always repeated. The whole screen tested about 5,500 compounds, of which about 2,000 (36%) were called active. Another 18% or so got no clear call; they are omitted. Rule as the data show it: active = normalized growth mostly below about 0.91 (no sharp cut-off); inconclusive = no clear call, values can overlap the other calls; inactive = mostly above about 0.92. Some of the results follow.

Assay: chemical genetic growth profiling, strain panel (AID 1159580);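 also: tested at 20 µM; growth read once vehicle control cultures reached saturation at 30 °C; 1 = growth at the plate median or of vehicle wells; lower values mean less growth of the strain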
Conditions: S. cerevisiae deletion strains, growth OD

Measured: normalized growth

N#Cc1c(Cl)c(Cl)c(Cl)c(C#N)c1Cl
0.992 (inactive) and 0.126 (active): locus YHR030C, strain SLT2, stronger effect = lower value
inactive: locus YAL013W, strain DEP1, stronger effect = lower value 1 | locus YBR021W, strain FUR4, stronger effect = lower value 0.953 | locus YBR229C, strain ROT2, stronger effect = lower value 0.991 | locus YCL029C, strain bik1, stronger effect = lower value 0.976 | locus YDL035C, strain GPR1, stronger effect = lower value 1 | locus YDL074C, strain BRE1, stronger effect = lower value 1.01 | locus YDL101C, strain DUN1, stronger effect = lower value 1 | locus YDL134C, strain PPH21, stronger effect = lower value 0.992 | locus YDL185W, strain tfp1, stronger effect = lower value 0.951 | locus YDL192W, strain arf1, stronger effect = lower value 0.984 | locus YDR101C, strain arx1, stronger effect = lower value 0.986 | locus YDR150W, strain NUM1, stronger effect = lower value 1.01 | locus YDR162C, strain NBP2, stronger effect = lower value 1.01 | locus YDR318W, strain mcm21, stronger effect = lower value 0.975 | locus YDR388W, stronger effect = lower value 0.97 | locus YDR502C, strain sam2, stronger effect = lower value 0.996 | locus YEL061C, strain CIN8, stronger effect = lower value 1 | locus YER110C, stronger effect = lower value 0.976 | locus YER155C, strain BEM2, stronger effect = lower value 0.993 | locus YER167W, strain BCK2, stronger effect = lower value 0.993 | locus YGL078C, strain dbp3, stronger effect = lower value 0.983 | locus YGL086W, strain mad1, stronger effect = lower value 0.976 | locus YGL248W, strain PDE1, stronger effect = lower value 0.994 | locus YGR078C, strain PAC10, stronger effect = lower value 1.01 | locus YGR135W, strain pre9, stronger effect = lower value 0.998 | locus YGR229C, strain SMI1, stronger effect = lower value 1 | locus YGR252W, strain gcn5, stronger effect = lower value 0.932 | locus YHR079C, strain IRE1 (second series), stronger effect = lower value 0.98 | locus YHR094C, strain hxt1, stronger effect = lower value 0.979 | locus YHR129C, strain ARP1, stronger effect = lower value 1 | locus YHR200W, strain rpn10, stronger effect = lower value 0.973 | locus YIL066C, strain RNR3, stronger effect = lower value 0.989 | locus YIL073C, strain SPO22, stronger effect = lower value 0.969 | locus YIL125W, strain kgd1, stronger effect = lower value 0.98 | locus YIR030C, strain dcg1, stronger effect = lower value 0.976 | locus YJL134W, strain LCB3, stronger effect = lower value 0.998 | locus YJL168C, strain set2, stronger effect = lower value 0.985 | locus YJL187C, strain SWE1 (second series), stronger effect = lower value 0.994 | locus YJR043C, strain POL32, stronger effect = lower value 0.994
1 (inactive) and 0.151 (active): locus YJL095W, strain BCK1, stronger effect = lower value
active: locus YAL021C, strain ccr4, stronger effect = lower value 0.0842 | locus YAL026C, strain drs2, stronger effect = lower value 0.0831 | locus YAL030W, strain snc1, stronger effect = lower value 0.0677 | locus YBL061C, strain skt5, stronger effect = lower value 0.0748 | locus YBR009C, strain hhf1, stronger effect = lower value 0.0742 | locus YBR023C, strain chs3, stronger effect = lower value 0.0756 | locus YBR171W, strain sec66, stronger effect = lower value 0.0931 | locus YBR231C, strain swc5, stronger effect = lower value 0.077 | locus YBR279W, strain paf1, stronger effect = lower value 0.0631 | locus YCL011C, strain gbp2, stronger effect = lower value 0.0716 | locus YCL016C, strain dcc1, stronger effect = lower value 0.0812 | locus YCL061C, strain MRC1, stronger effect = lower value 0.078 | locus YCL069W, strain vba3, stronger effect = lower value 0.0768 | locus YCR088W, strain abp1, stronger effect = lower value 0.0707 | locus YDL005C, strain med2, stronger effect = lower value 0.0898 | locus YDL040C, strain nat1, stronger effect = lower value 0.0666 | locus YDR001C, strain nth1, stronger effect = lower value 0.071 | locus YDR069C, strain doa4, stronger effect = lower value 0.0807 | locus YDR137W, strain rgp1, stronger effect = lower value 0.106 | locus YDR159W, strain sac3, stronger effect = lower value 0.113 | locus YDR195W, strain ref2 0.161 | locus YDR297W, strain sur2, stronger effect = lower value 0.0715 | locus YDR334W, strain swr1, stronger effect = lower value 0.0727 | locus YDR335W, strain msn5, stronger effect = lower value 0.0699 | locus YDR392W, strain spt3, stronger effect = lower value 0.0937 | locus YEL003W, strain gim4, stronger effect = lower value 0.0699 | locus YEL037C, strain rad23, stronger effect = lower value 0.0662 | locus YEL061C, strain CIN8 (second series), stronger effect = lower value 0.0687 | locus YER015W, strain faa2, stronger effect = lower value 0.078 | locus YER016W, strain bim1, stronger effect = lower value 0.0769 | locus YER111C, strain swi4, stronger effect = lower value 0.0874 | locus YER155C, strain BEM2 (second series), stronger effect = lower value 0.108 | locus YFR010W, strain ubp6, stronger effect = lower value 0.0828 | locus YGL167C, strain pmr1, stronger effect = lower value 0.0894 | locus YGL173C, strain kem1, stronger effect = lower value 0.084 | locus YGL227W, strain vid30, stronger effect = lower value 0.0779 | locus YGL240W, strain doc1, stronger effect = lower value 0.0947 | locus YGL253W, strain hxk2, stronger effect = lower value 0.0661 | locus YHR013C, strain ard1, stronger effect = lower value 0.114 | locus YHR027C, strain rpn1, stronger effect = lower value 0.0746 | locus YHR079C, strain IRE1, stronger effect = lower value 0.142 | locus YHR142W, strain chs7, stronger effect = lower value 0.0874 | locus YJL092W, strain hpr5, stronger effect = lower value 0.0707 | locus YJL095W, strain BCK1 (second series), stronger effect = lower value 0.0749 | locus YJL115W, strain asf1, stronger effect = lower value 0.0849 | locus YJL129C, strain trk1, stronger effect = lower value 0.106 | locus YJL154C, strain vps35, stronger effect = lower value 0.07 | locus YJL164C, strain tpk1, stronger effect = lower value 0.0766 | locus YJL166W, strain qcr8, stronger effect = lower value 0.0732 | locus YJR066W, strain TOR1, stronger effect = lower value -0.00264
